Screening results from PubChem.
Cruzain Triton: inhibitors of Trypanosoma cruzi cruzain with detergent | purified cruzain, Z-FR-AMC fluorescence, 0.01% Triton | P25779 | 0.43% of 200,000 active | Potency, µM, for inactives: max response, negative = inhibition, actives largely listed as inhibitors;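 also: plate controls were neutral wells for no effect and buffer without enzyme for full effect; nearly all actives have a fitted effect of over 40% in size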
Target sequence (P25779 123-467 limits assumed): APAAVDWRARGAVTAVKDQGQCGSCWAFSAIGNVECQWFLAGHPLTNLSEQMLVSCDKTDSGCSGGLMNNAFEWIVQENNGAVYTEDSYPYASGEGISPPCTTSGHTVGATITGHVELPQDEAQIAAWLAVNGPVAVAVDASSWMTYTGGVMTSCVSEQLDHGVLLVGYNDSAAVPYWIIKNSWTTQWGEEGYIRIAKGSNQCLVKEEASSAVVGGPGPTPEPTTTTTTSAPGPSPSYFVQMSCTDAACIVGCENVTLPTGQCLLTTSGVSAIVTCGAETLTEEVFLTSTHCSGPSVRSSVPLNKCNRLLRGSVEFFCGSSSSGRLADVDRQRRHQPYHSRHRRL
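15 min RT preincubation of 1.5 nM cruzain with compound, then 2 uM Z-FR-AMC added; kinetic AMC fluorescence, 60 s delta. Triton X-100 0.01%, pH 5.5.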
Cruzain noTriton: blocks cruzain activity in detergent-free assay. purified cruzain, Z-FR-AMC fluorescence, no detergent. 2.3% of 200,000 active. P25779. AID 1476. Potency, µM, inactives show max response, negative = inhibition, most hits filed as inhibitors;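 also: plate controls were enzyme without inhibitor for no effect and buffer without enzyme for full effect; nearly all actives have a fitted effect of over 40% in size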
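Detergent-free condition (0.00005% Triton X-100) in acetate buffer pH 5.5 with DTT. 1.5 nM enzyme and compound were pre-mixed 15 min, then 2 uM Z-FR-AMC substrate added; reaction progress from fluorescence change between first and third reads (60 s).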
* marks the source's active call; other numbers are inactive results; ? = inconclusive; · = no result shown; ! = repeats disagree. Compounds with a hit are over-represented: about 2.6% of the library has one in this group of screens. Calls follow the shape of the dose curve; as a rule, active = well fitted curve in the direction sought with a large enough effect; inconclusive = small, poorly fitted or top-dose-only effect, or another doubt; inactive = no such curve, though single readings can be large; an effect the other way counts as inactive or inconclusive. Potency is read from the fitted curve at half-maximal effect.

SMILES	Cruzain Triton	Cruzain noTriton
NCc1ccc(-c2nc3ccccc3o2)cc1	-2.3%	12.6µM*
CC1=C(c2ccc(C)cc2)S(=O)(=O)N(Cc2ccc(C(=O)NCc3cccc(C)c3)cc2)C1=O	-2.4%	-5.3%
O=C(NCc1ccncc1)Nc1cccc(Cl)c1	1.1%	-2.0%
CC1=N/C(=C/c2ccc([N+](=O)[O-])cc2)C(=O)N1c1ccc(Cl)cc1Cl	0.9%	-18.7%
CCOc1ccc(CN2C(=O)c3ccccc3Sc3ccc(C(=O)NCCc4ccccc4)cc32)cc1	-5.6%	?
O=[N+]([O-])c1cc(C(F)(F)F)ccc1-n1nnc2ccccc21	-5.4%	6.0%
COc1cc(N=c2ssnc2Cl)c(OC)cc1Cl	-11.2%	25.1µM*
O=c1[nH][nH]c(=S)c(=O)[nH]1	7.8%	4.2%
C=CCN=C1NN=C(c2cc(C)n(CC=C)c2C)CS1	-7.5%	25.1µM*
Cc1ccc2c(Cl)c(C(=O)Nc3ccc4c(c3)OCO4)sc2c1	-3.0%	20µM*
COc1ccc(COc2cc(-c3cccc(OC)c3)nc3ccc(NC(=O)c4cccnc4)cc23)cc1	-0.4%	12.5%
CCOc1cc(CNC(=O)c2ccc3nc(C(C)C)oc3c2)cc(OCC)c1OCC	-5.0%	?
O=[N+]([O-])c1cc(-c2nc(-c3ccccc3)no2)ccc1NCc1cccnc1	-6.8%	1.1%
O=C1OC(/C=C/c2ccc(Cl)cc2Cl)=NC/1=C\c1cccs1	?	25.1µM*
Cc1ccc([N+](=O)[O-])cc1NC(=O)c1ccc(-c2ccccc2)cc1	3.0%	12.6µM*
COCCNC(=O)c1sc2ncccc2c1-n1c(C)ccc1C	-2.3%	-4.7%
CCOC(=O)c1ccc(NC(=O)C(CC)Sc2nc3ccncc3[nH]2)cc1 (stereo not drawn)	-1.0%	-11.2%
CCc1nn(-c2ccccc2)c(N)c1C#N	1.8%	9.8%
Cc1cccc(C(=O)Nc2cc(-c3ccccc3F)nn2-c2ccccc2)c1	-1.4%	-8.0%
Clc1ccc(CCNC(c2ccc(Cl)cc2)c2nnc(-c3ccccc3)o2)cc1 (stereo not drawn)	-4.0%	7.5%
CC(/C=C1\SC(=O)N(CC(=O)Nc2cccc(O)c2)C1=O)=C\c1ccccc1	-3.7%	7.9%
COc1ccc(CCNC(=O)CCSCc2ccccc2Cl)cc1OC	0.9%	0.7%
CCOc1ccc(Nc2sc(C(=O)c3ccc4c(c3)OCO4)c(N)c2S(=O)(=O)c2ccc(C)cc2)cc1	-2.6%	3.16µM*
Cc1cccc(C(=O)NCC(c2ccc3c(c2)OCO3)N2CCOCC2)c1 (stereo not drawn)	-0.2%	-6.1%
Cc1ccc(C)c(CN2C(=O)c3ccccc3S(=O)(=O)c3ccc(C(=O)OCC4CCCO4)cc32)c1 (stereo not drawn)	-0.6%	-24.6%
SMILES	Cruzain Triton	Cruzain noTriton
Cc1ccc(-c2csc3ncnc(SCC(=O)NCc4ccc5c(c4)OCO5)c23)cc1	-0.9%	25.1µM*
COC(=O)CSc1nc2c(c(-c3ccco3)c1C#N)CCCC2	28.2µM*	20µM*
COc1cccc(C(=O)/C=C/c2ccc(N3CCCCC3)c([N+](=O)[O-])c2)c1	-4.8%	6.3%
Cc1cccc(NC(=O)/C(C#N)=C/c2cn(CC(=O)NCc3ccco3)c3ccccc23)c1	-3.3%	10µM*
COc1ccc(CNCCSc2nnnn2-c2ccccc2)cc1	-0.2%	-11.7%
CCS(=O)(=O)NCc1ccc2[nH]c3c(c2c1)CCCC3	-6.4%	-22.0%
CC(=O)Nc1ccc(NC(=O)c2ccc(COc3ccc4c(C)cc(=O)oc4c3)cc2)cc1	-4.1%	-14.7%
COC(=O)c1ccc(OCCOc2ccccc2)cc1	-4.6%	0.1%
O=C1CC(c2cccc(O)c2)c2c(nc(SCc3ccccc3F)[nH]c2=O)N1 (stereo not drawn)	-3.9%	-2.9%
N#Cc1c(-c2ccco2)nc(SCC(=O)Nc2cccc(Cl)c2)[nH]c1=O	-19.5%	1.4%
O=C(Nc1c2c(nn1-c1ccc(Cl)cc1)CS(=O)(=O)C2)c1cccc(F)c1	0.3%	3.3%
COC(=O)c1ccc(-c2ncc(-c3cccc4ccccc34)o2)cc1	20µM*	?
Cc1cc(NC(=O)COC(=O)c2oc3c(Cl)cccc3c2C)no1	4.1%	12.6µM*
CCOC(=O)N1CCc2c(sc3c2c(=O)n(Cc2ccccc2)c(=O)n3Cc2c(F)cccc2Cl)C1	-2.3%	?
Cc1cc(C)cc(NC(=O)CCn2cnc3ccccc3c2=O)c1	-1.2%	-10.5%
Cc1nc2c(C(=O)NCCC(C)C)cnn2c(C)c1Cc1c(F)cccc1Cl	0.3%	-4.4%
CC1=CSC2=NC(=O)/C(=C\c3cccn3-c3ccccc3)C(=N)N12	-9.9%	12.6µM*
CCc1ccc2oc(-c3cc(NC(=O)c4cc(OC)c(OC)c(OC)c4)ccc3O)nc2c1	-2.2%	2.2%
Cc1cc(C2(c3cc(C)c(O)cc3C)OS(=O)(=O)c3ccccc32)c(C)cc1O	-8.4%	8.0%
COc1cccc(-c2ccc3c(N)c(C(=O)c4ccc(Cl)cc4)sc3n2)c1	-5.1%	7.94µM*
O=C(NCc1ccccc1)c1ccc2c(c1)sc1nc(-c3ccc(F)cc3)cn12	-1.3%	-4.4%
CC1=N/C(=C\c2ccc([N+](=O)[O-])cc2)C(=O)N1c1ccc(Cl)cc1	0.8%	15.8µM*
CCc1nnc(NC(=O)Nc2ccc(OC)cc2)s1	2.1%	8.6%
COc1cccc(/C=N/NC(N)=S)c1OCc1ccccc1Cl	-19.4%	?
S=C(NCCC(c1ccccc1)c1ccccc1)Nc1cccc(Cl)c1	1.7%	15.8µM*
SMILES	Cruzain Triton	Cruzain noTriton
COc1cccc(OC)c1C(=O)NC(=S)Nc1ccc2c(c1)C(=O)N(C)C2=O	-2.7%	-2.0%
COc1ccccc1-c1cn(S(=O)(=O)c2ccc(C)cc2)nc1N	-3.4%	10µM*
COc1ccccc1[C@@H]1C(c2cccc(Cl)c2)=NN(c2ccccc2)[C@H]1C(=O)N1CCOC1=O	0.7%	25.1µM*
CC(C)OC(=O)c1cc2ccccc2[nH]1	-4.7%	-10.2%
Cc1c(C(=O)Nc2cccc(C(F)(F)F)c2)oc2ccc(S(=O)(=O)N(C)C3CCCCC3)cc12	1.0%	19.3%
CCOC(=O)c1c(-c2ccc(C)cc2)csc1NC(=O)c1cc2ccccc2oc1=O	-0.4%	-6.6%
C/C(=N\NC(=O)CNC(=O)C(c1ccccc1)c1ccccc1)c1ccc(C(C)(C)C)cc1	0.8%	?
Cc1cccc(C(=O)Nc2ccccc2C(=O)OCC(=O)Nc2ccc(C#N)cc2)c1	-5.2%	31.6µM*
CCCS(=O)(=O)NCCc1sc2nc(-c3ccc(Cl)cc3)nn2c1C	-3.6%	16.5%
CC(C)CCNC(=O)c1ccc2c(c1)N(Cc1ccccc1F)C(=O)c1ccccc1S2(=O)=O	-3.0%	9.8%
CCCOc1ccc(C2C(=O)N(C3CCCCCC3)CC(=O)N2Cc2ccccc2OC)cc1OC (stereo not drawn)	-0.7%	8.4%
Cc1ccc(/C=N/N2CCN(Cc3ccccc3)CC2)s1	1.5%	4.8%
Cc1cc(C)cc(NC(=S)NCc2ccc3[nH]c4c(c3c2)CCCC4)c1	-0.8%	31.6µM*
COc1ccc(Nc2sc(C(=O)c3ccccc3)c(N)c2C(=O)Nc2cc(C)ccc2C)c(OC)c1	-1.1%	10µM*
Cc1ccc(NC(=O)c2sc3ccccc3c2Cl)cc1	-1.2%	-9.3%
O=C(NCc1ccco1)c1ccc2c(c1)N(Cc1c(F)cccc1Cl)C(=O)c1ccccc1S2	-2.8%	?
Cc1cccc(C)c1Nc1nc2ccccc2nc1NS(=O)(=O)c1ccccc1	-9.6%	-3.3%
